In the library only some 11% were active in any assay of this set; here they are far more common.
Tau fluor cs = Counterscreen qHTS for Inhibitors of Tau Fibril Formation, Fluorescence Polarization; tau K18 P301L Alexa594 fluorescence, heparin fibrillization; Potency, µM (highest dose often 57.7 µM), for inactives: at the highest dose activity change, negative = decrease; 280,000 tested, 0.93% active; AID 1463, 2008; also: potency is read from the fitted curve at half-maximal effect; nearly all actives have a fitted effect of over 55% in size
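Human K18 P301L tau (15 uM unlabeled plus 0.24 uM Alexa 594-labeled, final) in 100 mM sodium acetate pH 7 was mixed with compound and 20 uM heparin and incubated 6 hr at 37 C.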
Tau ThT inhib = qHTS for Inhibitors of Tau Fibril Formation, Thioflavin T Binding | Microtubule-associated protein tau (Homo sapiens), P10636 | recombinant tau K18 P301L (four-repeat tau fragment), heparin-induced fibrillization, ThT fluorescence | Potency, µM (highest dose often 57.4 µM), without a hit: top-dose activity, negative = inhibition, actives largely listed as inhibitors | 270,000 tested, 2.1% active; also: potency is read from the fitted curve at half-maximal effect; nearly all actives have a fitted effect of over 55% in size
Target sequence (P10636 561-689 P618L limits assumed): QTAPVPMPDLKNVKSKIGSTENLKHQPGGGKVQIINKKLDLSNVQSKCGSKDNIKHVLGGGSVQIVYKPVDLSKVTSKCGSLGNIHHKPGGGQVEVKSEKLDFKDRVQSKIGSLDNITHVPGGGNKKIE
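Aggregation was driven by heparin (20 uM final) acting on recombinant tau […] bearing P301L in 100 mM sodium acetate pH 7; fibrils were detected with Thioflavin T.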
Sfp PPTase inh = qHTS Assay for Inhibitors of Bacillus subtilis Sfp phosphopantetheinyl transferase (PPTase); 4'-phosphopantetheinyl transferase ffp (Bacillus subtilis), Q9F4F7; Biochemical Sfp PPTase activity, qHTS; Potency, µM, without a hit: largest response in the series, negative = inhibition, usual class: inhibitors; 310,000 tested, 3.5% active; AID 1490, 2009;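 also: the enzyme is Sfp with the accession as filed and its product quenches rhodamine fluorescence; potency is read from the fitted curve at half-maximal effect; 0% = enzyme reaction without inhibitor and -100% = no enzyme wells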
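Buffer: 50 mM Hepes-Na pH 7.6, 10 mM MgCl2, 0.01% Nonidet P-40, 0.01% BSA. Enzyme 15 nM, pre-exposed to compound 15 min; substrates then added and fluorescence change tracked over 30 min.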
G9a inh = qHTS Assay for Inhibitors of Histone Lysine Methyltransferase G9a; 350,000 tested, 8.8% active; AID 504332, 2011; Potency, µM (top dose mostly 102 µM), without a hit: at the top dose activity, negative = inhibition, actives largely listed as inhibitors; G9a H3K9 monomethylation, AlphaScreen, 2 h; also: potency is read from the fitted curve at half-maximal effect; nearly all actives have a fitted effect of over 75% in size
Target sequence (Q96KQ7 913-1193 limits assumed): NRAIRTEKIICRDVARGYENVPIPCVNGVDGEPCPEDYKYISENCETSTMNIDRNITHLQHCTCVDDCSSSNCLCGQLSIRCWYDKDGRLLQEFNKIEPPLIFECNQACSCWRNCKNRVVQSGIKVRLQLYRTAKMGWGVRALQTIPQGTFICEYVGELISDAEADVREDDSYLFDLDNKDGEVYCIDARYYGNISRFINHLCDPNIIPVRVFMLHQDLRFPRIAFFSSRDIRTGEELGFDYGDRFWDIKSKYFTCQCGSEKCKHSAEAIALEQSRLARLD
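AlphaScreen read-out: biotin-H3K9 peptide (500 nM) methylation by 20 nM enzyme with 20 uM SAM, 2 h at room temperature after 15 min compound preincubation; anti-monomethyl H3K9 antibody plus donor/acceptor beads, 10 min dark.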
Coupling enz = qHTS Assay for Inhibitors of Fructose-1,6-bisphosphate Aldolase from Giardia Lamblia: Coupling assay counterscreen; coupling enzyme system counterscreen, AmpLite Red fluorescence; activity change, negative = inhibition, % at 58.2 µM, hits read low; 290,000 tested, 0.67% active; AID 2472, 2010; in the data active = activity change below about -30%
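Counterscreen lacking aldolase: glyceraldehyde-3-phosphate coupling-enzyme reagent preincubated 10 min at RT with compound (at 57.5 uM final), then substrate/coupling system with AmpLite Red added; fluorescence read at 525/598 nm after 20 min RT.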
Tau FP inhib = qHTS for Inhibitors of Tau Fibril Formation, Fluorescence Polarization | Microtubule-associated protein tau (Homo sapiens), P10636 | K18 P301L tau heparin fibrillization, Alexa594 FP, 6 h | Potency, µM (series often up to 57.7 µM), inactives show at the highest dose activity, negative = inhibition, hits mostly inhibitors | 280,000 tested, 0.39% active; also: potency is read from the fitted curve at half-maximal effect; nearly all actives have a fitted effect of over 55% in size
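Human tau K18 […] P301L fragment, 15 uM unlabeled plus 0.24 uM Alexa 594-labeled tau (final), with compound and 20 uM heparin in 100 mM sodium acetate pH 7; 6 hr at 37 C, then Alexa 594 FP read.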
The depositor's hits bear a star; ? = inconclusive; / = not tested or not shown; ! = not confirmed by another sample; [ ] = another dose, or the depositor's remark. Unless noted, calls follow the shape of the dose curve; as a rule, active = well fitted curve in the direction sought with a large enough effect; inconclusive = small, poorly fitted or top-dose-only effect, or another doubt; inactive = no such curve, though single readings can be large; an effect the other way counts as inactive or inconclusive. Unless noted, % is scaled to controls: 0 for no effect and ±100 for the full control effect.

SMILES | Tau fluor cs | Tau ThT inhib | Sfp PPTase inh | G9a inh | Coupling enz | Tau FP inhib
O=C(c1ccc2[nH]c(=O)c(=O)[nH]c2c1)N1CCN(Cc2ccccc2)CC1 | / | / | 24% | ? | 1 | /
NC(=O)[C@H]1CCCN1C(=O)[C@H](Cc1cnc[nH]1)NC(=O)[C@@H]1CCC(=O)N1 | / | / | -14% | / | 2 | /
CCO[C@@H]1OC(C(=O)N2CCCCCCC2)=C[C@H](C2CCCCC2)[C@H]1CCCO | -9% | -9% | -1% | 10%[12.7 µM] | -2 | 8%
CC(=O)N=c1sc2ccccc2n1C | 3% | -6% | 20% | 2% | 1 | 5%
O=C(NCCC1CCCCN1S(=O)(=O)c1ccc(Cl)cc1)C(=O)NCCN1CCOCC1 (stereo unspecified) | / | / | / | -29% | / | /
CN1CCN(/N=C/c2nc(-c3ccc(Cl)cc3)n3ccccc23)CC1 | -3% | -1% | 13% | 16µM* | 1 | 1%
COc1ccc(S(=O)(=O)N(CC(=O)Nc2ccc(OC)cc2OC)c2ccc(Cl)cc2)cc1 | ? | -6% | / | -32%[59 µM] | / | ?
CC(C)Cn1c(Cc2ccccc2)n[nH]c1=S | 10% | 15% | 8% | 13µM* | 3 | 8%
CCOc1ccc(NC(=O)C(C)Sc2nnc(C)n2C)cc1 (stereo unspecified) | -1% | -5% | 11% | -11%[59 µM] | -1 | -1%
Nc1c(S(=O)(=O)O)cc(Nc2ccc(Cl)cc2)c2c1C(=O)c1ccccc1C2=O | / | / | 16µM* | / | -3 | /
Cc1ccccc1CN1C[C@@H]2C[C@@H](c3cnc(N4CCOCC4)s3)N3CCC[C@@]23C1=O | 3% | ? | 50µM* | 35µM* | -6 | 2%
CCCCCN1C(C(=O)c2ccccc2)=C(NC(=O)c2ccc(OC)c(OC)c2)c2ccccc2S1(=O)=O | ? | -2% | / | -28%[59 µM] | / | -7%
CCOC(=S)SCC(=O)Nc1ncc(C)s1 | 5% | ? | 16µM* | / | 2 | 1%
COc1ccc(C(=O)Nc2ccc(S(=O)(=O)NCc3ccco3)cc2)cc1OC | -7% | -13% | -7% | 40µM* | -1 | -9%
COC(=O)c1sccc1NC(=O)C1C2C=CC(O2)C1C(=O)O (stereo unspecified) | 0% | -6% | 3% | -17%[59 µM] | -2 | -6%
CCSc1nnc(NC(=O)c2ccc3ccccc3n2)s1 | -26% | ? | ? | -7%[2.33 µM] | -26 | 12%
O=C(c1ccc(-c2ccccc2Cl)o1)N1CCN(c2ccccc2O)CC1 | / | / | / | 18µM* | / | /
CN1CCN(C(=S)c2ccc(-c3cccc(Cl)c3Cl)o2)CC1 | -21% | 14µM* | -13% | 40µM* | 0 | 2%
c1ccc2c(c1)ncn2Cc1nnc2sc(-c3ccc4c(c3)OCO4)nn12 | -2% | -3% | -55% | / | 0 | 3%
COc1ccccc1-c1nc(NCc2cnc(C)cn2)c2ccccc2n1 | -9% | -19% | 50µM* | / | -5 | -5%
O=C(O)c1ccc(N=C2NC(=O)C(CO)(CO)S2)cc1 | / | / | 2% | -49% | 8 | /
O=C(N/N=C/c1ccc(Sc2nc3ccccc3[nH]2)o1)c1ccncc1 | 6% | -13% | -5% | 45µM* | -1 | 1%
